# In the supplement of paper PMC8728848:
# The sample as a whole holds a higher share of the strongest signals than the screen did.
# How the values were obtained:
# Test in all cases: glycan array binding signal (z-score within array); higher = stronger binding
# Conditions in all cases: glycan notation: IUPAC condensed, linker removed
# [1] = target: Fuc(a1-2)Gal(b1-3)GalNAc(b1-4)[Neu5Ac(a2-3)]Gal(b1-4)Glc
# Procedure, shortened: (§1)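 Glycan array data were curated from 3228 arrays in the Consortium for Functional Glycomics database and kept only where the protein sequence was available. Glycan names were converted to IUPAC-condensed notation, and columns mapping to the same glycan were averaged. The binding signal is a within-array Z-score, averaged across arrays of the same protein sequence at different concentrations or buffers and across linkers. Negative Z-scores can be read as non-binding.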
# [2] = target: Fuc(a1-2)Gal(b1-3)GlcNAc6S
# Procedure, shortened: as §1
# [3] = target: Fuc(a1-2)Gal(b1-3)[Fuc(a1-4)]GlcNAc(b1-2)Man(a1-3)[Fuc(a1-2)Gal(b1-3)[Fuc(a1-4)]GlcNAc(b1-2)Man(a1-6)]Man(b1-4)GlcNAc(b1-4)GlcNAc
# Procedure, shortened: as §1
# [4] = target: Fuc(a1-2)[Gal(a1-3)]Gal(b1-3)GlcNAc
# Procedure, shortened: as §1
# [5] = target: Fuc(a1-2)[Gal(a1-3)]Gal(b1-4)[Fuc(a1-3)]GlcNAc(b1-3)GalNAc
# Procedure, shortened: as §1
# [6] = target: Fuc(a1-2)[GalNAc(a1-4)]Gal(b1-4)GlcNAc
# Procedure, shortened: as §1
# [7] = target: Fuc(a1-3)[Gal(b1-4)]GlcNAc(b1-2)Man(a1-3)[Fuc(a1-3)[Gal(b1-4)]GlcNAc(b1-2)Man(a1-6)]Man(b1-4)GlcNAc(b1-4)[Fuc(a1-6)]GlcNAc
# Procedure, shortened: as §1
# [8] = target: Fuc(a1-3)[Gal3S(b1-4)]GlcNAc6S
# Procedure, shortened: as §1
# [9] = target: Gal(a1-3)Gal(b1-4)[Fuc(a1-3)]GlcNAc(b1-2)Man(a1-3)[Gal(a1-3)Gal(b1-4)[Fuc(a1-3)]GlcNAc(b1-2)Man(a1-6)]Man(b1-4)GlcNAc(b1-4)GlcNAc
# Procedure, shortened: as §1
# [10] = target: Gal(a1-4)Gal(b1-4)GlcNAc(b1-3)Gal(b1-4)Glc
# Procedure, shortened: as §1
# [11] = target: Gal(b1-3)Gal(b1-4)GlcNAc(b1-2)Man(a1-3)[Gal(b1-3)Gal(b1-4)GlcNAc(b1-2)Man(a1-6)]Man(b1-4)GlcNAc(b1-4)GlcNAc
# Procedure, shortened: as §1
# [12] = target: Gal(b1-4)GlcNAc(b1-2)Man(a1-3)Man(b1-4)GlcNAc(b1-4)GlcNAc
# Procedure, shortened: as §1
# [13] = target: Gal(b1-4)GlcNAc(b1-2)Man(a1-3)[Gal(b1-4)GlcNAc(b1-2)][GlcNAc(b1-4)]Man(b1-4)GlcNAc(b1-4)GlcNAc
# Procedure, shortened: as §1
# [14] = target: Gal(b1-4)GlcNAc(b1-2)Man(a1-3)[Man(a1-6)]Man(b1-4)GlcNAc(b1-4)GlcNAc
# Procedure, shortened: as §1
# [15] = target: Gal(b1-4)GlcNAc(b1-2)Man(a1-6)[Man(a1-3)]Man(b1-4)GlcNAc(b1-4)GlcNAc
# Procedure, shortened: as §1
# [16] = target: Gal(b1-4)GlcNAc(b1-2)[Gal(b1-4)GlcNAc(b1-6)]Man(a1-6)[Gal(b1-4)GlcNAc(b1-2)Man(a1-3)]Man(b1-4)GlcNAc(b1-4)[Fuc(a1-6)]GlcNAc
# Procedure, shortened: as §1
# [17] = target: Gal(b1-6)Gal
# Procedure, shortened: as §1
# [18] = target: Gal3S6S(b1-4)GlcNAc6S
# Procedure, shortened: as §1
# [19] = target: Gal6S(b1-3)GlcNAc
# Procedure, shortened: as §1
# [20] = target: Gal6S(b1-4)GlcNAc6S
# Procedure, shortened: as §1
# [21] = target: GalNAc(b1-3)GalNAc
# Procedure, shortened: as §1
# [22] = target: GlcA(b1-3)Gal
# Procedure, shortened: as §1
# [23] = target: GlcNAc(a1-4)Gal(b1-4)GlcNAc
# Procedure, shortened: as §1
# [24] = target: GlcNAc(a1-4)Gal(b1-4)GlcNAc(b1-3)Gal(b1-4)GlcNAc(b1-3)Gal(b1-4)GlcNAc
# Procedure, shortened: as §1
# [25] = target: GlcNAc(b1-4)GlcNAc(b1-4)GlcNAc(b1-4)GlcNAc(b1-4)GlcNAc
# Procedure, shortened: as §1
# [26] = target: Man(a1-2)Man(a1-3)[Man(a1-2)Man(a1-6)]Man(a1-6)[Man(a1-2)Man(a1-2)Man(a1-3)]Man
# Procedure, shortened: as §1
# [27] = target: Man(a1-3)[Man(a1-6)]Man(a1-6)[Man(a1-2)Man(a1-3)]Man(b1-4)GlcNAc(b1-4)GlcNAc
# Procedure, shortened: as §1
# [28] = target: Man(a1-3)[Man(a1-6)]Man(b1-4)GlcNAc(b1-4)GlcNAc
# Procedure, shortened: as §1
# [29] = target: Man(a1-3)[Man(a1-6)]Man(b1-4)GlcNAc(b1-4)[Fuc(a1-6)]GlcNAc
# Procedure, shortened: as §1
# [30] = target: Neu5Ac(a2-3)Gal(b1-3)GlcNAc(b1-3)Gal(b1-3)GlcNAc
# Procedure, shortened: as §1
# [31] = target: Neu5Ac(a2-3)Gal(b1-3)GlcNAc(b1-6)GalNAc
# Procedure, shortened: as §1
# [32] = target: Neu5Ac(a2-3)Gal(b1-4)GlcNAc(b1-2)Man(a1-3)[Neu5Ac(a2-6)Gal(b1-4)GlcNAc(b1-2)Man(a1-6)]Man(b1-4)GlcNAc(b1-4)GlcNAc
# Procedure, shortened: as §1
# [33] = target: Neu5Ac(a2-3)Gal(b1-4)GlcNAc(b1-3)Gal(b1-3)GlcNAc
# Procedure, shortened: as §1
# [34] = target: Neu5Ac(a2-3)Gal(b1-4)GlcNAc(b1-3)Gal(b1-4)GlcNAc(b1-3)Gal(b1-4)GlcNAc
# Procedure, shortened: as §1
# [35] = target: Neu5Ac(a2-6)Gal(b1-4)GlcNAc(b1-2)Man(a1-3)Man(b1-4)GlcNAc(b1-4)GlcNAc
# Procedure, shortened: as §1
# [36] = target: Neu5Ac(a2-6)Gal(b1-4)GlcNAc(b1-2)Man(a1-6)[Gal(b1-4)GlcNAc(b1-2)Man(a1-3)]Man(b1-4)GlcNAc(b1-4)GlcNAc
# Procedure, shortened: as §1
# [37] = target: Neu5Ac(a2-6)Gal(b1-4)GlcNAc(b1-2)Man(a1-6)[Man(a1-3)]Man(b1-4)GlcNAc(b1-4)GlcNAc
# Procedure, shortened: as §1
# [38] = target: Neu5Ac(a2-8)Neu5Ac(a2-8)Neu5Ac(a2-3)Gal(b1-4)Glc
# Procedure, shortened: as §1
binder,measurement,setting,value
Morniga (Morus nigra) (protein) MAGTSTNTQTTGTSQTVEVGLWGGPGGNAWDDGSYTGIREINLSHGDAIGAFSVIYDLNGQPFTGPTHPGNEPSFKTVKITLDFPNEFLVSVSGYTGVLPRLATGKDVIRSLTFKTNKKTYGPYGKEEGTPFSLPIENGLIVGFKGRSGFVVDAIGVHLS,glycan array binding signal (z-score),[1],-0.335
same,glycan array binding signal (z-score),[2],-0.321
same,glycan array binding signal (z-score),[3],-0.19
same,glycan array binding signal (z-score),[4],-0.332
same,glycan array binding signal (z-score),[5],-0.329
same,glycan array binding signal (z-score),[6],-0.34
same,glycan array binding signal (z-score),[7],-0.304
same,glycan array binding signal (z-score),[8],-0.324
same,glycan array binding signal (z-score),[9],0.347
same,glycan array binding signal (z-score),[10],-0.341
same,glycan array binding signal (z-score),[11],4.04
same,glycan array binding signal (z-score),[12],4.3
same,glycan array binding signal (z-score),[13],1.41
same,glycan array binding signal (z-score),[14],4.49
same,glycan array binding signal (z-score),[15],4.24
same,glycan array binding signal (z-score),[16],1.6
same,glycan array binding signal (z-score),[17],-0.326
same,glycan array binding signal (z-score),[18],-0.316
same,glycan array binding signal (z-score),[19],-0.338
same,glycan array binding signal (z-score),[20],-0.337
same,glycan array binding signal (z-score),[21],-0.327
same,glycan array binding signal (z-score),[22],-0.333
same,glycan array binding signal (z-score),[23],-0.296
same,glycan array binding signal (z-score),[24],-0.327
same,glycan array binding signal (z-score),[25],-0.335
same,glycan array binding signal (z-score),[26],-0.327
same,glycan array binding signal (z-score),[27],4.19
same,glycan array binding signal (z-score),[28],5.03
same,glycan array binding signal (z-score),[29],4.02
same,glycan array binding signal (z-score),[30],-0.332
same,glycan array binding signal (z-score),[31],-0.299
same,glycan array binding signal (z-score),[32],2.56
same,glycan array binding signal (z-score),[33],-0.325
same,glycan array binding signal (z-score),[34],-0.342
same,glycan array binding signal (z-score),[35],3.66
same,glycan array binding signal (z-score),[36],3.24
same,glycan array binding signal (z-score),[37],4.66
same,glycan array binding signal (z-score),[38],-0.334
